Most compounds without a hit are left out; they make up all but 19% or so of the library.
DT40 TDP1 CPT – growth inhibition of DT40 Tdp1-/-;hTDP1 cells with camptothecin (screen for TDP1 inhibitors) | chicken DT40 Tdp1-/-;hTDP1 cells + 20 nM CPT, ATP luminescence, 48 h | Potency, µM (titrated, usually from 46.2 µM), for the others: at the top dose activity change, negative = growth inhibition, hits mostly inhibitors | 420,000 tested, 12% active; note: nearly all actives have a fitted effect of over 55% in size
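Chicken DT40 Tdp1-/- cells stably complemented with human TDP1 were seeded at 400 cells/well in medium containing 20 nM camptothecin, exposed to pin-transferred compounds, and grown at 37 °C for at least 48 hr. Viability was read as ATP luminescence.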
HT1080 IDH1KD tx – kills HT-1080 cells with IDH1 knockdown. 360,000 tested, 2% active. HT-1080 IDH1 knockdown viability, ATP luminescence, 48 h. Potency, µM (titrated, usually from 46.1 µM), inactives show at the highest dose activity, negative = toxicity, hits mostly cytotoxic. AID 686971;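 note: 0% = DMSO wells and -100% = cell-free medium wells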
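Viability of IDH1-knockdown HT-1080 fibrosarcoma cells was assessed by CellTiter-Glo after 48 h at 37 °C with titrated compound; concentration-effect curves were classified by fit quality and response size.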
KB-3-1 cytotox – kills parental KB-3-1 adenocarcinoma cells. KB-3-1 viability, CellTiter-Glo ATP luminescence, 72 h. Potency, µM (titrated, usually from 46.1 µM), hits mostly cytotoxic. 400,000 tested, 1.4% active; note: nearly all actives have a fitted effect of over 60% in size
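Cytotoxicity measured as CellTiter-Glo luminescence after 72 h at 37 C. Compound titrations were pinned onto drug-naive KB-3-1 parental adenocarcinoma cells grown in DMEM with 10% FBS, and normalized data fitted to concentration-response curves.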
DT40 TDP1 no CPT – qHTS for Inhibitors of human tyrosyl-DNA phosphodiesterase 1 (TDP1): qHTS in cells in absence of CPT; 420,000 tested, 15% active; Potency, µM (doses to about 46.2 µM), inactives show at the highest dose activity change, negative = growth inhibition, actives largely listed as inhibitors; DT40 Tdp1-/- hTDP1 cells, no CPT, ATP luminescence, 48 h; note: nearly all actives have a fitted effect of over 55% in size
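No-CPT arm: Tdp1-/-;hTDP1 DT40 cells (400/well) plus compounds, incubated ≥48 hr at 37 °C. Readout CellTiter-Glo luminescence.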
HT1080NT lethal – kills 2HG-producing HT-1080-NT fibrosarcoma cells; Potency, µM (series often up to 46.1 µM), inactives show top-dose activity, negative = less viability, hits mostly cytotoxic; AID 686970; HT-1080-NT fibrosarcoma viability, CellTiter-Glo ATP luminescence, 48 h; 360,000 tested, 1.6% active;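 note: NT is the 2HG producing partner of a matched IDH1 knockdown line; 0% = DMSO-treated cells and -100% = media-only wells without cells; nearly all actives have a fitted effect of over 55% in size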
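HT-1080-NT; 750 cells/well; 5% FBS RPMI; 48 h compound, 37 degrees C; CellTiter-Glo luminescence; curve fitting and curve-class assignment.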
KB-V1 cytotox – KB-V1 MDR subline cytotoxicity. KB-V1 MDR cells viability, CellTiter-Glo, 72 h. Potency, µM (top dose mostly 46.1 µM), most hits filed as cytotoxic. 400,000 tested, 3.4% active. AID 1347076; note: nearly all actives have a fitted effect of over 60% in size
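Drug-selected KB-V1 cells, grown in DMEM lacking phenol red with 10% FBS, receive compound titrations; after three days at 37 degrees C, surviving cell ATP is quantified by CellTiter-Glo luminescence and responses normalized and curve-fitted.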
* hit, by the source's call. Calls come from the whole dose curve; as a rule, active = well fitted curve in the direction sought with a large enough effect; inconclusive = small, poorly fitted or top-dose-only effect, or another doubt; inactive = no such curve, though single readings can be large; an effect the other way counts as inactive or inconclusive. Unless noted, % is set by controls: 0 for no effect and ±100 for the full control effect; potency is the fitted concentration of half-maximal effect.

Results for CCOc1ccc(Cl)cc1-c1cc(C(=O)Nc2ccc(OC)cc2OC)[nH]n1 ?
DT40 TDP1 CPT: inconclusive; HT1080 IDH1KD tx: 4.5%; KB-3-1 cytotox: inactive; DT40 TDP1 no CPT: 18.4µM*; HT1080NT lethal: -2.4%; KB-V1 cytotox: inactive

Results for O=C(c1ccc(CSc2nc3ccncc3n2Cc2ccccc2)cc1)N1CCCCCC1 ?
DT40 TDP1 CPT: 9.2µM*; KB-3-1 cytotox: inactive; DT40 TDP1 no CPT: 16.4µM*; KB-V1 cytotox: inactive

Results for O=C1c2ccccc2NC(c2ccco2)N1/N=C/c1ccco1 (centres undefined) ?
DT40 TDP1 CPT: -25.9%; HT1080 IDH1KD tx: -3.4%; KB-3-1 cytotox: inactive; DT40 TDP1 no CPT: -27.5%; HT1080NT lethal: -2.3%; KB-V1 cytotox: inactive

Results for COc1ccccc1NC(=O)CSc1oc(-c2ccccc2)nc1S(=O)(=O)c1ccccc1 ?
DT40 TDP1 CPT: 20.6µM*; KB-3-1 cytotox: inactive; DT40 TDP1 no CPT: 16.4µM*; KB-V1 cytotox: inactive

What do the screens show for `O=[N+]([O-])c1cc(-c2nc(-c3ccccc3)no2)ccc1NCC1CCCO1` (centres undefined)?
DT40 TDP1 CPT: inconclusive; KB-3-1 cytotox: inactive; DT40 TDP1 no CPT: inconclusive; KB-V1 cytotox: inconclusive

How did CCN(CC)S(=O)(=O)c1ccc2oc(C(=O)Nc3cc(C)ccc3OC)c(C)c2c1 do in these assays?
DT40 TDP1 CPT: inconclusive; KB-3-1 cytotox: inactive; DT40 TDP1 no CPT: inconclusive; KB-V1 cytotox: inconclusive

How did OC(c1cc(F)cc(Cl)c1)c1ncc(-c2ccc3ccccc3c2)[nH]1 (centres undefined) do in these assays?
DT40 TDP1 CPT: 18.4µM*; HT1080 IDH1KD tx: inconclusive; KB-3-1 cytotox: inactive; DT40 TDP1 no CPT: 13µM*; HT1080NT lethal: inconclusive; KB-V1 cytotox: inactive

How did O=C(NCc1ccc2c(c1)OCO2)C1CCCN1S(=O)(=O)c1ccc(Cl)cc1 (centres undefined) do in these assays?
DT40 TDP1 CPT: -6.8%; HT1080 IDH1KD tx: 14.4%; KB-3-1 cytotox: inactive; DT40 TDP1 no CPT: inconclusive; HT1080NT lethal: -0.8%; KB-V1 cytotox: inconclusive

How did O=C(c1ccc2c(c1)N(Cc1cccc(Cl)c1)C(=O)c1ccccc1S2(=O)=O)N1CCN(Cc2ccccc2)CC1 do in these assays?
DT40 TDP1 CPT: 14.6µM*; DT40 TDP1 no CPT: 9.2µM*

Results for Oc1ccc(Cl)cc1CNCc1ccc(C(F)(F)F)cc1 ?
DT40 TDP1 CPT: inconclusive; HT1080 IDH1KD tx: 12.1%; KB-3-1 cytotox: inactive; DT40 TDP1 no CPT: inconclusive; HT1080NT lethal: 13.0%; KB-V1 cytotox: inactive

What do the screens show for `Cc1noc(C)c1NC(=O)N1C[C@H](O)COC[C@H]2O[C@@H](CC(=O)NCC3CCCCC3)CC[C@@H]21`?
DT40 TDP1 CPT: 12.6%; HT1080 IDH1KD tx: 16.7%; KB-3-1 cytotox: inactive; DT40 TDP1 no CPT: -1.6%; HT1080NT lethal: 12.9%; KB-V1 cytotox: inactive

Results for COc1ccc(C(=O)Oc2cccc(Nc3ncnc4ccccc34)c2)cc1OC ?
DT40 TDP1 CPT: inconclusive; HT1080 IDH1KD tx: 5.0%; KB-3-1 cytotox: inconclusive; DT40 TDP1 no CPT: 18.4µM*; HT1080NT lethal: -3.4%; KB-V1 cytotox: 18.4µM*

Results for CCC(C)(C)NC(=O)C(c1cccn1C)N(Cc1ccccc1)C(=O)Cn1nnc2ccccc21 (centres undefined) ?
DT40 TDP1 CPT: inconclusive; HT1080 IDH1KD tx: 20.3%; KB-3-1 cytotox: inactive; DT40 TDP1 no CPT: -21.2%; HT1080NT lethal: 7.6%; KB-V1 cytotox: 2.59µM*

How did Cn1c(=O)c2c(nc(CN3CCN(Cc4ccccc4)CC3)n2Cc2cccc(Cl)c2)n(C)c1=O do in these assays?
DT40 TDP1 CPT: 23.1µM*; HT1080 IDH1KD tx: -10.0%; KB-3-1 cytotox: inconclusive; DT40 TDP1 no CPT: 16.4µM*; HT1080NT lethal: -18.9%; KB-V1 cytotox: inactive

Results for CC(/C=C/c1ccccc1F)=N\NC(=O)c1cccc(F)c1 ?
DT40 TDP1 CPT: inconclusive; HT1080 IDH1KD tx: inconclusive; KB-3-1 cytotox: inconclusive; DT40 TDP1 no CPT: 18.4µM*; HT1080NT lethal: -19.3%; KB-V1 cytotox: 20.6µM*

High-throughput results as filed in PubChem BioAssay.
